# Measured values reported in PubChem BioAssay (NCI).
# Compounds without any hit were thinned out: in the full panel of roughly 79,000, 15% have a hit. Values without a mark were called inactive. Activity calls are given as the source filed them. Cut-off read from the data, not from the text of the source: active = growth inhibition above about 70%; inactive = the rest.
# Legend:
# [1] = NCI Yeast Anticancer Drug Screen. Data for the wt1 strain (AID 149);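 note: 0% = growth of vehicle-treated wt1 cultures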; conditions: S. cerevisiae wt1 strain (SPY 50644) growth inhibition, hits give high values
# Summary of the method: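 wt1 strain grown with compound or vehicle; inhibition taken from the growth difference.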
# [2] = NCI Yeast Anticancer Drug Screen. Data for the rad50EPP+ strain (AID 151);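 note: 0% = growth of vehicle-treated control cultures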; conditions: S. cerevisiae rad50 mutant strain, hits give high values
# Summary of the method: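 Compounds were applied to the rad50EPP+ yeast strain, which bears a defined DNA repair alteration, and growth inhibition was determined relative to vehicle-treated cultures.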
# [3] = NCI Yeast Anticancer Drug Screen. Data for the mgt1 strain (AID 153); conditions: S. cerevisiae mgt1 mutant growth inhibition, hits give high values
# Summary of the method: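 Strain: mgt1 yeast, one of a set carrying defined DNA damage repair or cell cycle control alterations. Compound-treated growth compared with vehicle.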
# [4] = NCI Yeast Anticancer Drug Screen. Data for the rad50 strain (AID 155);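 note: 0% = growth of vehicle-only cultures of the same strain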; conditions: S. cerevisiae rad50 strain growth inhibition, hits give high values
# Summary of the method: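 DNA repair mutant yeast, compound exposure, growth read-out; inhibition is taken relative to vehicle.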
# [5] = NCI Yeast Anticancer Drug Screen. Data for the mec2-1 strain (AID 157); conditions: S. cerevisiae mec2-1 strain, hits give high values
# Summary of the method: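 Strain: mec2-1 (DNA repair/cell cycle alteration). Compound exposure, then growth measured; inhibition expressed relative to vehicle.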
# [6] = NCI Yeast Anticancer Drug Screen. Data for the rad14 strain (AID 159);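 note: 0% = growth of vehicle-treated control cultures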; conditions: S. cerevisiae rad14 strain growth inhibition, hits give high values
# Summary of the method: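 DNA repair-defective yeast, compound-exposed; % growth inhibition derived by comparison with vehicle-treated controls.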
# [7] = NCI Yeast Anticancer Drug Screen. Data for the sgs1 mgt1 strain (AID 161);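 note: 0% = growth of cultures given vehicle only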; conditions: S. cerevisiae sgs1 mgt1 strain, hits give high values
# Summary of the method: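 Inhibition of yeast growth, normalised to vehicle-treated controls, is reported for a strain bearing genetic alterations in DNA damage repair.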
# [8] = NCI Yeast Anticancer Drug Screen. Data for the CLN2oe strain (AID 163);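 note: 0% = growth of vehicle-only control cultures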; conditions: S. cerevisiae CLN2oe strain, hits give high values
# Summary of the method: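 Growth of a genetically modified yeast strain is measured after compound exposure and compared with cultures given vehicle alone.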
# [9] = NCI Yeast Anticancer Drug Screen. Data for the cln2 rad14 strain (AID 165);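 note: 0% = growth equal to vehicle treated cultures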; conditions: S. cerevisiae cln2 rad14 strain, hits give high values
# Summary of the method: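 Compounds are applied to the cln2 rad14 yeast strain, and growth is then compared with that of vehicle-treated cultures to give inhibition.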
# [10] = NCI Yeast Anticancer Drug Screen. Data for the bub3 strain (AID 167); conditions: S. cerevisiae bub3 mutant strain, hits give high values
# Summary of the method: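 In this screen, a yeast mutant lacking normal mitotic checkpoint function is challenged with compound. Relative growth versus vehicle gives the inhibition value.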
# [11] = NCI Yeast Anticancer Drug Screen. Data for the mlh1 strain (AID 171);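 note: 0% = growth of vehicle-treated control cultures of the same strain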; conditions: S. cerevisiae mlh1 strain growth inhibition, hits give high values
# Summary of the method: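 Growth of the mutant yeast strain after compound exposure, expressed as inhibition relative to vehicle-only controls.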
# [12] = NCI Yeast Anticancer Drug Screen. Data for the sgs1 strain (AID 173);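 note: 0% = growth of vehicle-only control cultures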; conditions: S. cerevisiae sgs1 mutant, hits give high values
# Summary of the method: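 Growth of a yeast strain bearing a defined genetic alteration is measured after compound treatment. Inhibition is expressed relative to vehicle-only controls.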
# [13] = NCI Yeast Anticancer Drug Screen. Data for the mlh1 rad18 strain (AID 175); conditions: S. cerevisiae mlh1 rad18 strain growth inhibition, hits give high values
# Summary of the method: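 Read-out is yeast growth inhibition, calculated against vehicle-only controls. The compound was applied to a strain engineered with DNA damage repair alterations.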
# [14] = NCI Yeast Anticancer Drug Screen. Data for the rad18 strain (AID 177); conditions: S. cerevisiae rad18 mutant growth inhibition, hits give high values
# Summary of the method: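 Growth of the mutant yeast strain after compound exposure, normalised to vehicle-only cultures.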
# [15] = NCI Yeast Anticancer Drug Screen. Data for the wt2 strain (AID 169);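 note: 0% = growth of vehicle-treated yeast cultures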; conditions: S. cerevisiae wt2 strain growth inhibition, hits give high values
# Summary of the method: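 This strain belongs to a panel of yeast strains with defined genetic alterations in DNA damage repair or cell cycle control. Compounds are applied, and growth inhibition is measured against vehicle-treated cultures.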
# [16] = at 5.0 µM (retest, dose inferred, filed as 0.5)
# [17] = at 50.0 µM (retest, dose inferred, filed as 5.0)
compound,measurement,setting,value
CC1(C)CC(=O)C(C(CC(c2ccccc2)c2cc3c(cc2O)OCO3)C2=C(O)CC(C)(C)CC2=O)=C(O)C1 (stereo not drawn),growth inhibition,[1]; at 1.2 µM,-84%
same,growth inhibition,[1]; at 3.7 µM,-3%
same,growth inhibition,[1]; at 11.0 µM,22%
same,growth inhibition,[1]; at 33.0 µM,75% (active)
same,growth inhibition,[1]; at 100.0 µM,85% (active)
same,growth inhibition,[2]; at 1.2 µM,-2%
same,growth inhibition,[2]; at 3.7 µM,-1%
same,growth inhibition,[2]; at 11.0 µM,8%
same,growth inhibition,[2]; at 33.0 µM,18%
same,growth inhibition,[2]; at 100.0 µM,10%
same,growth inhibition,[3]; at 1.2 µM,-2%
same,growth inhibition,[3]; at 3.7 µM,1%
same,growth inhibition,[3]; at 11.0 µM,48%
same,growth inhibition,[3]; at 33.0 µM,86% (active)
same,growth inhibition,[3]; at 100.0 µM,88% (active)
same,growth inhibition,[4]; at 1.2 µM,-2%
same,growth inhibition,[4]; at 3.7 µM,1%
same,growth inhibition,[4]; [16],11%
same,growth inhibition,[4]; at 11.0 µM,33%
same,growth inhibition,[4]; at 33.0 µM,77% (active)
same,growth inhibition,[4]; [17],96% (active)
same,growth inhibition,[4]; at 50.0 µM,94.8% (active)
same,growth inhibition,[4]; at 100.0 µM,83% (active)
same,growth inhibition,[5]; at 1.2 µM,-6%
same,growth inhibition,[5]; at 3.7 µM,-3%
same,growth inhibition,[5]; [16],1%
same,growth inhibition,[5]; at 11.0 µM,43%
same,growth inhibition,[5]; at 33.0 µM,84% (active)
same,growth inhibition,[5]; [17],97% (active)
same,growth inhibition,[5]; at 50.0 µM,93.5% (active)
same,growth inhibition,[5]; at 100.0 µM,87% (active)
same,growth inhibition,[6]; at 1.2 µM,-1%
same,growth inhibition,[6]; at 3.7 µM,1%
same,growth inhibition,[6]; at 11.0 µM,22%
same,growth inhibition,[6]; at 33.0 µM,68%
same,growth inhibition,[6]; at 100.0 µM,78% (active)
same,growth inhibition,[7]; [16],0%
same,growth inhibition,[7]; [17],96% (active)
same,growth inhibition,[7]; at 50.0 µM,96.8% (active)
same,growth inhibition,[8]; at 1.2 µM,-5%
same,growth inhibition,[8]; at 3.7 µM,-3%
same,growth inhibition,[8]; at 11.0 µM,1%
same,growth inhibition,[8]; at 33.0 µM,76% (active)
same,growth inhibition,[8]; at 100.0 µM,87% (active)
same,growth inhibition,[9]; [16],21%
same,growth inhibition,[9]; [17],98% (active)
same,growth inhibition,[9]; at 50.0 µM,95% (active)
same,growth inhibition,[10]; at 1.2 µM,-3%
same,growth inhibition,[10]; at 3.7 µM,-9%
same,growth inhibition,[10]; [16],74% (active)
same,growth inhibition,[10]; at 11.0 µM,-6%
same,growth inhibition,[10]; at 33.0 µM,63%
same,growth inhibition,[10]; [17],99% (active)
same,growth inhibition,[10]; at 50.0 µM,96% (active)
same,growth inhibition,[10]; at 100.0 µM,82% (active)
same,growth inhibition,[11]; at 1.2 µM,-2%
same,growth inhibition,[11]; at 3.7 µM,-3%
same,growth inhibition,[11]; at 11.0 µM,39%
same,growth inhibition,[11]; at 33.0 µM,82% (active)
same,growth inhibition,[11]; at 100.0 µM,87% (active)
same,growth inhibition,[12]; at 1.2 µM,-1%
same,growth inhibition,[12]; at 3.7 µM,10%
same,growth inhibition,[12]; at 11.0 µM,62%
same,growth inhibition,[12]; at 33.0 µM,87% (active)
same,growth inhibition,[12]; at 100.0 µM,87% (active)
same,growth inhibition,[13]; [16],3%
same,growth inhibition,[13]; [17],97% (active)
same,growth inhibition,[13]; at 50.0 µM,95.6% (active)
same,growth inhibition,[14]; at 1.2 µM,-2%
same,growth inhibition,[14]; at 3.7 µM,5%
same,growth inhibition,[14]; at 11.0 µM,28%
same,growth inhibition,[14]; at 33.0 µM,82% (active)
same,growth inhibition,[14]; at 100.0 µM,82% (active)
O=CC(=C(I)I)c1ccccc1,growth inhibition,[1]; at 1.2 µM,15%
same,growth inhibition,[1]; at 3.7 µM,41%
same,growth inhibition,[1]; at 11.0 µM,88% (active)
same,growth inhibition,[1]; at 33.0 µM,99% (active)
same,growth inhibition,[1]; at 100.0 µM,90% (active)
same,growth inhibition,[2]; at 1.2 µM,91% (active)
same,growth inhibition,[2]; at 3.7 µM,96% (active)
same,growth inhibition,[2]; at 11.0 µM,97% (active)
same,growth inhibition,[2]; at 33.0 µM,98% (active)
same,growth inhibition,[2]; at 100.0 µM,99% (active)
same,growth inhibition,[3]; at 1.2 µM,17%
same,growth inhibition,[3]; at 3.7 µM,50%
same,growth inhibition,[3]; at 11.0 µM,98% (active)
same,growth inhibition,[3]; at 33.0 µM,99% (active)
same,growth inhibition,[3]; at 100.0 µM,93% (active)
same,growth inhibition,[4]; at 1.2 µM,93% (active)
same,growth inhibition,[4]; at 3.7 µM,95% (active)
same,growth inhibition,[4]; [16],97% (active)
same,growth inhibition,[4]; at 11.0 µM,97% (active)
same,growth inhibition,[4]; at 33.0 µM,99% (active)
same,growth inhibition,[4]; [17],100% (active)
same,growth inhibition,[4]; at 50.0 µM,85.7% (active)
same,growth inhibition,[4]; at 100.0 µM,97% (active)
same,growth inhibition,[5]; at 1.2 µM,28%
same,growth inhibition,[5]; at 3.7 µM,67%
same,growth inhibition,[5]; [16],33%
same,growth inhibition,[5]; at 11.0 µM,99% (active)
same,growth inhibition,[5]; at 33.0 µM,99% (active)
same,growth inhibition,[5]; [17],99% (active)
same,growth inhibition,[5]; at 50.0 µM,88.9% (active)
same,growth inhibition,[5]; at 100.0 µM,97% (active)
same,growth inhibition,[6]; at 1.2 µM,20%
same,growth inhibition,[6]; at 3.7 µM,38%
same,growth inhibition,[6]; at 11.0 µM,73% (active)
same,growth inhibition,[6]; at 33.0 µM,99% (active)
same,growth inhibition,[6]; at 100.0 µM,86% (active)
same,growth inhibition,[7]; [16],43%
same,growth inhibition,[7]; [17],99% (active)
same,growth inhibition,[7]; at 50.0 µM,90.8% (active)
same,growth inhibition,[8]; at 1.2 µM,-1%
same,growth inhibition,[8]; at 3.7 µM,-3%
same,growth inhibition,[8]; at 11.0 µM,23%
same,growth inhibition,[8]; at 33.0 µM,98% (active)
same,growth inhibition,[8]; at 100.0 µM,98% (active)
same,growth inhibition,[10]; at 1.2 µM,-6%
same,growth inhibition,[10]; at 3.7 µM,-4%
same,growth inhibition,[10]; [16],-17%
same,growth inhibition,[10]; at 11.0 µM,27%
same,growth inhibition,[10]; at 33.0 µM,99% (active)
same,growth inhibition,[10]; [17],100% (active)
same,growth inhibition,[10]; at 50.0 µM,92.2% (active)
same,growth inhibition,[10]; at 100.0 µM,99% (active)
same,growth inhibition,[15]; at 1.2 µM,4%
same,growth inhibition,[15]; at 3.7 µM,5%
same,growth inhibition,[15]; at 11.0 µM,38%
same,growth inhibition,[15]; at 33.0 µM,99% (active)
same,growth inhibition,[15]; at 100.0 µM,99% (active)
same,growth inhibition,[11]; at 1.2 µM,13%
same,growth inhibition,[11]; at 3.7 µM,32%
same,growth inhibition,[11]; at 11.0 µM,81% (active)
same,growth inhibition,[11]; at 33.0 µM,97% (active)
same,growth inhibition,[11]; at 100.0 µM,85% (active)
same,growth inhibition,[12]; at 1.2 µM,56%
same,growth inhibition,[12]; at 3.7 µM,79% (active)
same,growth inhibition,[12]; at 11.0 µM,99% (active)
same,growth inhibition,[12]; at 33.0 µM,99% (active)
same,growth inhibition,[12]; at 100.0 µM,99% (active)
same,growth inhibition,[13]; [16],18%
same,growth inhibition,[13]; [17],100% (active)
same,growth inhibition,[13]; at 50.0 µM,93.1% (active)
same,growth inhibition,[14]; at 1.2 µM,50%
same,growth inhibition,[14]; at 3.7 µM,72% (active)
same,growth inhibition,[14]; at 11.0 µM,96% (active)
same,growth inhibition,[14]; at 33.0 µM,98% (active)
same,growth inhibition,[14]; at 100.0 µM,95% (active)
